# Measurements: PubChem BioAssay
# Values joined by “and” are separate entries in the source; they are usually repeats but may differ in a detail not shown here. Equal entries are not always repeated. Active and inactive are the calls of the source.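 Rule for the calls, unless noted: active = visual image review flags a hit and inhibition of aggregation exceeds 20%; inconclusive = visual hit but inhibition at or below 20%; inactive = no hit on visual image review.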
# What was measured:
# [1] = inhibitors of TNFa-induced NFkB p65 translocation, primary screen, imaging, HUVEC, MLSMR starter and 10KST1 sets (AID 438;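 active = inhibition above 20% together with a positive visual image hit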;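 note: compound added about 3h40 before a 20 min TNFalpha stimulation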;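 for inhibition: signal is the nuclear over cytoplasmic p65 intensity ratio per well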); settings: HUVEC TNFa-induced p65 nuclear translocation; cell count: measured here: nuclei count (cytotoxicity indicator), at 2.08 µM unless noted; inhibition: at 2 µM, stronger effect = higher value unless noted
# [2] = inhibitors of mutant huntingtin aggregation, primary screen, imaging, exon1htt(103Q)mCFP cells, high-content imaging (AID 483); settings: exon1htt(103Q)mCFP cell line, aggregate imaging, at 2 µM; inhibition of aggregation: stronger effect = higher value; nuclei count: measured here: cell count, toxicity;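 note: compound exposure lasted 3 days before fixation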;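 for nuclei count: percent of the per-plate median nuclei count of sample wells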
# [3] = inhibitors of E-selectin induction by TNFa, primary screen, imaging, HUVEC, immunofluorescence, MLSMR starter and 10KST1 sets (AID 487;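 active = visually confirmed hit in the image check and inhibition above 20%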;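 for inhibition: signal is fraction of cell area covered by stained E-selectin grains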;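 for nuclei count: 100% = median nuclei count of all wells on the same plate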); settings: HUVEC TNFalpha-induced E-selectin immunofluorescence imaging, at 2 µM; inhibition: stronger effect = higher value; nuclei count: measured here: cell number, toxicity
# [4] = biological target: Voltage-gated potassium channel subunit beta-2 (Rattus norvegicus) (UniProt P62483); assay: KvBeta enzyme negative modulators, primary screen, biochemical, NADPH fluorescence (AID 622;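 active = fluorescence slope higher than the sample average by over 3 SD, cut at about -0.22 in these data, passing the limit was not always enough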;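 note: slope of raw intensity against log time taken from 70 to 1610 s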); settings: recombinant KvBeta, 4-cyanobenzaldehyde reduction, at 10 µM, stronger effect = higher value
# Chain of Voltage-gated potassium channel subunit beta-2 (Rattus norvegicus) (P62483 whole entry, looked up): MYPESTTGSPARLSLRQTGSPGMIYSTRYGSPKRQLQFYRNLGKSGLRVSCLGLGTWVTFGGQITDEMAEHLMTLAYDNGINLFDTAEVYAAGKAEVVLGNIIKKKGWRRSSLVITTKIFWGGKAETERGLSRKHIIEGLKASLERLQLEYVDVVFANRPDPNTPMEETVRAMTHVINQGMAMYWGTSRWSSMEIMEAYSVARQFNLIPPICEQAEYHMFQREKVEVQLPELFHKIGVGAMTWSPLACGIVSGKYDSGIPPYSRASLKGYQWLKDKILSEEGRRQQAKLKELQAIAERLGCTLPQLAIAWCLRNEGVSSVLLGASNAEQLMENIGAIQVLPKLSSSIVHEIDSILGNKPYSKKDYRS
# [5] = biological target: Voltage-gated potassium channel subunit beta-2 (Rattus norvegicus) (UniProt P62483); assay: KvBeta positive modulators, primary screen, biochemical, NADPH fluorescence (AID 623;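 active = NADPH fluorescence slope more negative than the mean of all samples by about 3 SD, 99.7% confidence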;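 note: fluorescence intensity change per second fitted from 20 to 320 s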); settings: Recombinant KvBeta, NADPH fluorescence decrease slope, 10 min; at 10 µM; stronger effect = lower value
# [6] = biological target: Muscarinic acetylcholine receptor M4 (Homo sapiens) (UniProt P08173); assay: compounds altering M4/GIRK thallium flux, either direction, primary screen, M4 allosteric agonist project, cell-based, HEK293 M4/GIRK, BTC-AM (AID 625;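 active = fluorescence slope after compound addition differing from the mean of all tested samples at 99.7% confidence, mostly higher but some lower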;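 note: thallium influx through GIRK channels coupled to M4 in HEK293 cells with BTC-AM dye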); settings: at 10 µM, actives lie on both sides
# Chain of Muscarinic acetylcholine receptor M4 (Homo sapiens) (P08173 whole entry, looked up): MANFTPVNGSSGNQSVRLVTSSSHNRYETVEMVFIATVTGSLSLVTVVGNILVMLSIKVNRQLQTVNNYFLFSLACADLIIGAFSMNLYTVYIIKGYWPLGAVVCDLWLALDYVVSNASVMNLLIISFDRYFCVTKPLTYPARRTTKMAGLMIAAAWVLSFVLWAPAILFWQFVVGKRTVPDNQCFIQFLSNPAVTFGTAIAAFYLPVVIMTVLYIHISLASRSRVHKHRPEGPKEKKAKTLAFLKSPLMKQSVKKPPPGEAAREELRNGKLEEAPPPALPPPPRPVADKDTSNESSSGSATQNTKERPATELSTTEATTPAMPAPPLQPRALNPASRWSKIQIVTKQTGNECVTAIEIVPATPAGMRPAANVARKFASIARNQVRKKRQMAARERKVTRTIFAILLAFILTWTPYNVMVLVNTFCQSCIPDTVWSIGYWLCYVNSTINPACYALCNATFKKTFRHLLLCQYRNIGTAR
# [7] = inhibitors of Sendai virus-induced IRF3 signaling, primary screen, TLR/RLR signaling modifier project, cell-based, Sendai virus stimulus, luciferase, 10K MLSCN set (AID 602276;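 active = inhibition at or above 50% at 10 µM; inactive = inhibition below 50%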;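 note: firefly luciferase from ISG56 promoter only with Renilla not read in this screen; 0% = Sendai virus plus DMSO and 100% = medium plus DMSO without virus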); settings: HEK293 RL24 IRF3 luciferase reporter, at 10 µM, stronger effect = higher value
# [8] = inhibitors of poly I:C-induced TLR3 signaling, primary screen, cell-based, poly I:C stimulus, luciferase, 10K MLSCN set (AID 602277;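 active = inhibition of the reporter signal at or above 50%; inactive = inhibition below 50%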); settings: HEK293-TLR3 RL24 IRF3 luciferase reporter, at 10 µM, stronger effect = higher value
# [9] = inhibitors of Chlamydomonas gravitaxis, primary screen, whole organism, Chlamydomonas reinhardtii, WT vs cilia-less mutant, absorbance, 96-well (AID 463189;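 active = inhibition at or above 50% relative to wild type and mutant plate controls; inactive = inhibition below 50%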;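 note: 0% = wild type cc124 cells in DMSO and 100% = ciliumless bld1 mutant cells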); settings: OD600 absorbance, 2 days, at 10 µM, stronger effect = higher value
SMILES,cell count [1],inhibition [1],inhibition of aggregation [2],nuclei count [2],inhibition [3],nuclei count [3],fluorescence slope [4],NADPH fluorescence slope [5],fluorescence slope [6],inhibition [7],inhibition [8],inhibition [9]
CCOC(=O)C(O)(c1ccc(N(CC)C(=O)OC)cc1)C(F)(F)F (stereo unspecified),614,-6.1% (inactive),-9.5% (inactive),91.2%,-140% (inactive),111%,-0.425 (inactive),-0.000455 (inactive),0.00401 (inactive),13.7% (inactive),13.7% (inactive),
Cc1ccc(CS(=O)(=O)CCC(=O)N2CCC3(CC2)OCCO3)cc1,463,6% (inactive),-8.2% (inactive),111%,-31.5% (inactive),109%,-0.573 (inactive),-6.6e-05 (inactive),0.00375 (inactive),13.7% (inactive),16.9% (inactive),
O=C(CN1C(=O)CN=C(c2ccccc2)c2ccccc21)NCc1ccco1,519,-2.9% (inactive),-13.4% (inactive),99.4%,-66.7% (inactive),142%,-0.571 (inactive),-6.4e-05 (inactive),0.00595 (inactive),-12.7% (inactive),-12.1% (inactive),
CCCCn1c(O)c(C(C)=Nc2cccc(C(=O)O)c2)c(=O)[nH]c1=O,278,6.8% (inactive),4.7% (inactive),75.2%,-151% (inactive),199%,-0.604 (inactive),2.7e-05 (inactive),0.00369 (inactive),4.58% (inactive),3.8% (inactive),
O=C(Cn1c2c(c(-c3ccccc3Cl)cc1=O)CCC2)N1CCC2(CC1)OCCO2,861,-5% (inactive),-9% (inactive),107%,-175% (inactive),125%,-0.605 (inactive),9.7e-06 (inactive),0.00803 (inactive),-8.12% (inactive),-12.2% (inactive),
CC(=O)N1CC(=O)Nc2ccc(Cl)cc2C1c1ccc(F)cc1 (stereo unspecified),416,20.8% (inactive),-6.1% (inactive),103%,-45.1% (inactive),105%,-0.569 (inactive),-1.5e-05 (inactive),0.00574 (inactive),-2.3% (inactive),-0.788% (inactive),
Cn1c(C(=O)N2CCC3(CC2)OCCO3)cc2c(=O)n(C)c3ccccc3c21,551,-0.2% (inactive),26.7% (inactive),104%,-17.8% (inactive),125%,-0.522 (inactive),-5.9e-06 (inactive),0.00705 (inactive),13.8% (inactive),20.5% (inactive),
CCN1CCN(c2ncnc3ccc(Br)cc23)CC1,207,2.1% (inactive),48% (active),77.2%,-79% (inactive),99.3%,-0.583 (inactive),2.1e-06 (inactive),0.00395 (inactive),13.3% (inactive),8.78% (inactive),
NN=C(N)N,,,,,,,,,,,,15.6% (inactive) and 6.1% (inactive)
COc1ccc(C2NCc3ccc4c(c3-n3cccc32)OCO4)cc1O (stereo unspecified),479,9.5% (inactive),-349% (inactive),0.8%,-140% (inactive),99%,-0.458 (inactive),-4.4e-05 (inactive),0.00468 (inactive),27.9% (inactive),83% (active),
Cc1ccc(O)c(CN2CCN(c3ccccc3)CC2)c1,307,1% (inactive),-4.7% (inactive),95.9%,-91.9% (inactive),120%,-0.202 (inactive),-1.8e-05 (inactive),0.00457 (inactive),12% (inactive),15.6% (inactive),
COCCOC(=O)C1=C(N)Oc2c(c(=O)oc3ccccc23)C1c1ccncc1 (stereo unspecified),329,2.2% (inactive),1.7% (inactive),73%,1.8% (inactive),73.8%,-0.474 (inactive),-1.3e-05 (inactive),0.00616 (inactive),14.5% (inactive),27.3% (inactive),
O=C(O)c1nonc1-c1nonc1C(=O)O,195,-1.9% (inactive),14.6% (inactive),99.5%,-27.8% (inactive),104%,-0.641 (inactive),-1.4e-05 (inactive),0.00379 (inactive),17.8% (inactive),15.2% (inactive),
C#CCOC(=O)C1=CCCN(C)C1,,,,,,,,,,,,6.87% (inactive)
CCOc1ccc(Br)c(C2(O)CC(C)N(C)CC2C)c1 (stereo unspecified),607,-10.1% (inactive),-25.8% (inactive),122%,-36.6% (inactive),121%,-0.398 (inactive),-8.9e-05 (inactive),0.00551 (inactive),12.4% (inactive),21.4% (inactive),
NC(=O)OCCSc1nnc(-c2cccc(C(N)=S)c2)o1,330,3.5% (inactive),-7.4% (inactive),107%,-48% (inactive),96.2%,-0.541 (inactive),-9.5e-05 (inactive),0.00508 (inactive),17.8% (inactive),12.8% (inactive),
